Screening data from PubChem BioAssay.
Sampled rows, rich in hits. Any-hit rate of the full collection: about 3.1%.
Tb PFK block: inhibitors of T. brucei phosphofructokinase. Potency, µM (highest dose often 57.5 µM), for inactives: at the top dose activity, negative = inhibition, actives largely listed as inhibitors. AID 485367. 0.17% of 330,000 active. T. brucei PFK, ADP-Glo luminescence. O15648;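 note: 0% = uninhibited 1x PFK enzyme wells and -100% = no-enzyme wells; nearly all actives have a fitted effect of over 60% in size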
Target sequence (O15648 whole entry, looked up): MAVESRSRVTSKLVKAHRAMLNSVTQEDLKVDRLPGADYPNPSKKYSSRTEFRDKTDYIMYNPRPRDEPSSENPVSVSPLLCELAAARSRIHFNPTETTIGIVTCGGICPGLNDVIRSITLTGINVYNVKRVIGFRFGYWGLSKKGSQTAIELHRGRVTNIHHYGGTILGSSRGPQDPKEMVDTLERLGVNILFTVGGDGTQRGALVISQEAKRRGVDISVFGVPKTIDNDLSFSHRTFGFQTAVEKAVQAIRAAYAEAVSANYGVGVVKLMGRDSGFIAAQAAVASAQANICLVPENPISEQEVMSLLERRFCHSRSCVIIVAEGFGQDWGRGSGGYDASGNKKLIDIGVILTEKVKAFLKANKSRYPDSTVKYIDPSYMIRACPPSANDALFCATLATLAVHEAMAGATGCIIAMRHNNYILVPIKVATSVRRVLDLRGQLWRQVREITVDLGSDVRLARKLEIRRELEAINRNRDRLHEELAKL
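In TEA buffer at pH 8.0 with 5 mM MgCl2, enzyme (1.25 nM) converted F6P (0.5 mM) and ATP (0.1 mM) for 45 min at room temperature. ADP product was read by luciferase luminescence.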
PLK1 PBD block: inhibitors of human PLK1 polo-box domain binding. P53350. Potency, µM, without a hit: max response, negative = inhibition, usual class: inhibitors. Plk1 PBD binding of FITC phosphopeptide, fluorescence polarization. AID 720504. 2.8% of 360,000 active; note: series mostly up to about 57 µM; % is set by controls: 0 for no effect and ±100 for the full control effect; nearly all actives have a fitted effect of over 65% in size
TDP1 block: inhibitors of human tyrosyl-DNA phosphodiesterase TDP1; 0.28% of 350,000 active; Potency, µM (titrated, usually from 130 µM), for inactives: top-dose activity change, negative = inhibition, most hits filed as inhibitors; recombinant TDP1, AlphaScreen DNA substrate cleavage; Q9NUW8; note: % is set by controls: 0 for no effect and ±100 for the full control effect; nearly all actives have a fitted effect of over 40% in size
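Recombinant human Tdp1 (E. coli-expressed, 1 nM final) preincubated with compounds 15 min at room temperature, then 5'-biotin/3'-phosphotyrosine-FITC DNA substrate (15 nM final) added for 5 min. AlphaScreen beads (10 ug/ml final) added 10 min; cleavage lowers signal.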
VDR inhibitor: inhibitors of human vitamin D receptor | Potency, µM, for inactives: max response, negative = inhibition, hits mostly inhibitors | AID 504847 | 0.93% of 400,000 active | P11473 | VDR-SRC2-3 peptide fluorescence polarization, 2 h; note: % is set by controls: 0 for no effect and ±100 for the full control effect
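Compounds are added to VDR with labelled SRC2-3 coactivator peptide and held 2 h at room temperature. Inhibition of the VDR–peptide interaction is then read as a change in fluorescence polarization.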
Pin1 inh: blocks the human prolyl isomerase Pin1; Q13526; Pin1 FP peptide displacement, HiFluor488, 10 min; Potency, µM (highest dose often 115 µM), for inactives: top-dose activity, negative = inhibition, most hits filed as inhibitors; 0.009% of 390,000 active; active = well fitted inhibition curve with a large enough effect in the polarisation, with a control signal flat, not every such curve was filed as active; inconclusive = small, poorly fitted or top-dose-only effect, or effect the other way, or a change in a side signal; inactive = no such curve, though single readings can be large or run the other way; the % refers to the polarisation; note: % is set by controls: 0 for no effect and ±100 for the full control effect
Target sequence (Q13526 whole entry, looked up): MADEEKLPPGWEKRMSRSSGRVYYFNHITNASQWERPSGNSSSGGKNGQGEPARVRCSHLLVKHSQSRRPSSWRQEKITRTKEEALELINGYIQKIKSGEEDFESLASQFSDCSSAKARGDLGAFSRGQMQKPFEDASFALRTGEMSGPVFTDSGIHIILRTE
S-ASM inh: blocks human secretory acid sphingomyelinase; P17405; placental ASM, HMU-PC fluorogenic substrate, 60 min; 0.006% of 340,000 active; Potency, µM (series often up to 57.5 µM), for the others: top-dose activity change, negative = inhibition, most hits filed as inhibitors
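Human placenta-derived ASM enzyme was preincubated with compound for 10 minutes at room temperature, then given fluorogenic substrate HMU-PC0 (9 uM final) for 60 minutes at 37 °C; a pH 10 stop preceded fluorescence reading at Ex 386/Em 447 nm.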
* hit, by the source's call; i = inactive; ? = inconclusive; nt = no result shown; [ ] = another dose, or the depositor's remark. Unless noted, calls come from the whole dose curve; as a rule, active = well fitted curve in the direction sought with a large enough effect; inconclusive = small, poorly fitted or top-dose-only effect, or another doubt; inactive = no such curve, though single readings can be large; an effect the other way counts as inactive or inconclusive. Potency is the fitted concentration of half-maximal effect.

SMILES	Tb PFK block	PLK1 PBD block	TDP1 block	VDR inhibitor	Pin1 inh	S-ASM inh
COc1ccccc1C1N=C(Nc2nc3ccccc3o2)NC2=C1C(=O)CC(C)(C)C2 (stereo unspecified)	nt	nt	1%	-3%	-2%	nt
CC1CCCN(CCC(=O)c2ccccc2)C1 (stereo unspecified)	nt	13µM*	nt	-2%	0%	0%
O=c1[nH]c(-c2cccnc2)nc2ccccc12	-6%	-1%	-2%	-14%	10%	-3%
O=C(NCCc1csc(-c2cccnc2)n1)c1cccc(C(F)(F)F)c1	nt	nt	2%	-9%	0%	nt
CSc1nc(=S)cc(C)[nH]1	-23%	15µM*	0%	50µM*	?	0%
CCCCCN(CCCCC)C(=O)[C@H](CCC(=O)O)NC(=O)[C@H](Cc1ccc(OP(=O)(O)O)cc1)NC(C)=O	nt	nt	10%	-11%	nt	nt
Cc1cc(N2CCC(C(=O)Nc3ccc(F)cc3F)CC2)n2nc(C)c(-c3ccc(Cl)cc3)c2n1	nt	nt	-1%	-14%	-4%	nt
C/C(=C\C(=O)c1ccccc1)Nc1ccc(Cl)c(Br)c1	nt	27µM*	nt	0%	-7%	4%
COc1ccc(C2C=C(c3ccccc3)Nc3nc(NC(=O)/C=C/c4ccc(F)cc4)nn32)cc1 (stereo unspecified)	nt	nt	0%	5%	1%	nt
CCn1c(N)c(C(=O)NCCOC)sc1=S	-2%	27µM*	8%	-10%	-6%	0%
CC(=O)NS(=O)(=O)c1ccc(NC(=O)c2ccc(NC(=O)c3cccs3)cc2)cc1	-27%	-24%	45µM*	10%	15%	0%
CC(Sc1ccc2nnc(-c3ccc(F)cc3)n2n1)C(=O)O (stereo unspecified)	1%	27µM*	nt	?	3%	8%
Cn1cc(C=C2C(=O)CC(C)(C)CC2=O)c2ccccc21	15%	27µM*	1%	-18%	0%	2%
COc1cc(NS(=O)(=O)c2ccc(-c3cc(C)no3)cc2)cc(OC)c1	nt	nt	6%	0%	-3%	nt
Cc1c(C(=O)Oc2cc(N)n(S(C)(=O)=O)n2)cccc1[N+](=O)[O-]	-4%	12µM*	0%	79µM*	-10%	1%
Cc1ccc(CNC(=O)c2nc(-c3ccc(Cl)cc3)n3c2CCCCC3)cc1	nt	nt	11%	4%	13%	nt
COc1cccc2c1Oc1ncccc1N(C(=O)Nc1cccc(Cl)c1)C2	nt	nt	7%	6%	6%	nt
CCc1cccc(C)c1NC(=O)CN1CCCN(Cc2ccccc2Cl)S1(=O)=O	nt	nt	3%	-9%	-3%	nt
CN(C(=O)c1ccc(OCC=C(c2ccccc2)c2ccccc2)cc1)c1ccccc1I	nt	nt	8%	-4%	12%	nt
CCOC(=O)C1=C(CSc2nc3c(cc2C#N)CCC3)OC(N)=C(C#N)C1c1ccccc1 (stereo unspecified)	0%	17µM*	4%	9%	?	11%
COc1cc(C(=O)NCCCc2nc3ccccc3n2CC(C)C)cc(OC)c1OC	nt	nt	6%	-11%	-1%	nt
FC(F)(F)c1ccccc1-c1cncnc1NCc1cccnc1	nt	nt	nt	-9%	nt	nt
FC(F)(F)c1cnc(-c2cnc(-c3cccnc3)nc2)c(Cl)c1	-4%	24µM*	4%	?	-7%	-2%
Cc1nn(-c2ccccc2)c2c1N(CCCC(=O)NC(C)c1ccccc1)C(=O)CS2 (stereo unspecified)	nt	nt	5%	19%	3%	nt
Cc1ccc(NC(=S)NNC(=S)NCc2ccccc2)cc1	1%	30µM*	7%	50µM*	-2%	0%
SMILES	Tb PFK block	PLK1 PBD block	TDP1 block	VDR inhibitor	Pin1 inh	S-ASM inh
Cc1ccc(NC(=O)Cn2c(O)c(N=NS(=O)(=O)c3ccc(C)cc3)c3ccccc32)cc1	1%	27µM*	-3%	?	6%	?
S=c1nc(-c2csc3c2CCCC3)[nH][nH]1	-19%	27µM*	4%	?	-9%	-3%
Cn1c(=O)[nH]c(=O)c2c1nc(SCCO)n2Cc1ccccc1Cl	1%	24µM*	3%	-8%	5%	-1%
O=C(N/N=C1/C[C@@H](O)[C@@H](O)[C@@H]2[C@H]3C(=O)N(c4ccc(F)cc4F)C(=O)[C@@H]3CC[C@@H]12)OCc1ccccc1	nt	nt	7%[21 µM]	nt	nt	nt
CCn1c2ccccc2c2cc(NC(=O)C(=O)N3CCOCC3)ccc21	-2%	21µM*	-2%	-10%	10%	64%
S=C(c1ccc(-c2ccc(Cl)c(Cl)c2)o1)N1CCOCC1	1%	27µM*	11%	-4%	10%	-11%
Cc1cc(C)nc(SCC(=O)N/N=C/c2cccc([N+](=O)[O-])c2)n1	0%	21µM*	-3%	79µM*	5%	-1%
COc1cc(/C=C/C(=O)c2ccc([N+](=O)[O-])o2)ccc1O	-9%	-29%	?	?	0%	-6%
Cc1nc2ccc(NC(=O)c3ccc4ccccc4n3)cc2s1	-1%	-3%	2%	-9%	7%	-2%
CSc1ccc(C2CC(=O)Nc3c2c(=O)n(C)c(=O)n3C)cc1 (stereo unspecified)	-5%	27µM*	3%	?	-8%	2%
COc1cc(OC)c(-n2cc(-c3ccc(OC)c(OC)c3)[nH]c2=S)cc1Cl	-3%	30µM*	nt	-7%	7%	0%
CCCn1c(=O)c2sccc2n2c(CCCC(=O)Nc3cccc(CC)c3)nnc12	nt	nt	0%	7%	?	nt
Nc1ccc(Br)c2cccnc12	2%	8.4µM*	5%	-12%	-4%	-1%
CC1(C)CC(=O)c2cc(-c3nc(-c4ccccc4)cs3)c(=O)[nH]c2C1	nt	nt	6%	-4%	?	nt
Cc1nn(-c2ccccc2)c(NC(=O)NS(=O)(=O)c2ccc(Cl)cc2)c1C#N	nt	nt	4%	5%	nt	nt
CC[C@]12c3[nH]c4cc(CCC(=O)N(C)C)ccc4c3CCN1C(=O)[C@@H](CC(=O)NCCCOC)C[C@@H]2C(=O)N1CCN(C(=O)C2CC2)CC1	-1%	21µM*	-8%[56.1 µM]	?	-13%	6%
CC1CCN(CCCNC(=O)c2ccc3c(=O)n(Cc4ccc(Cl)cc4)c(=S)[nH]c3c2)CC1	-3%	-4%	9%	-26%	-4%	?
